Compound activity (PubChem)
Hits are enriched below; roughly 5.4% of the tested compounds scored in any of these assays.
PNC assembly inh – perinucleolar compartment assembly inhibition; 140,000 tested, 3.1% active; activity change (PNC), negative = inhibition, % at 10 µM; PC3M PTB-GFP, PNC prevalence imaging, 16 h; stronger effect = lower value;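 active = readout at or below -70, meaning at least 70% loss of cells showing the perinucleolar compartment, a nuclear body marking cancer cells; inconclusive = readout between -30 and a set limit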
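Read-out is percentage of cells bearing a perinucleolar compartment, from automated 20x imaging of fixed, Hoechst-stained PC3M PTB-GFP cells. Cells were seeded 4 h, then exposed 16 h to compound (23 nl of library stock) in duplicate plates.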
HPGD block – inhibitors of human 15-hydroxyprostaglandin dehydrogenase (HPGD); P15428; 150,000 tested, 4.3% active; purified HPGD, NADH fluorescence kinetic, PGE2 substrate; AID 894; Potency, µM, hits mostly inhibitors; active = well fitted inhibition curve with a large enough effect, not every such curve was filed as active; inconclusive = small, poorly fitted or top-dose-only effect, or another doubt; inactive = no such curve, though single readings can be large or run the other way
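20 nM HPGD preincubated 15 min at room temperature with compound in 50 mM Tris-HCl pH 8, 0.01% Tween 20. Started with 1 mM NAD+ and 30 uM prostaglandin E2; NADH fluorescence (360/450 nm) read 5 times over 30-s intervals, last minus first.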
IMPase inh – membrane-permeable compound that blocks inositol monophosphatase. P97697. CHO-M1 cells, IP1 accumulation, HTRF TR-FRET ratio. inhibition (IP1 accumulation), % at 46.1 µM. 120,000 tested, under 10 active. AID 901; active = well fitted curve in the direction sought with a large enough effect in the signal ratio, not every such curve was filed as active; inconclusive = small, poorly fitted or top-dose-only effect, or a change in a side signal; inactive = no such curve, though single readings can be large or run the other way; the % refers to the signal ratio;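 note: cells stimulated with carbachol in lithium chloride buffer; higher means more IMPase inhibition seen as more IP1 and lower FRET ratio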
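CHO-M1, 2000 cells/well, cultured 16–30 h; cpd up to 46 uM; carbachol (50 uM solution, stimulation buffer w/ 50 mM LiCl, pH 7.4), 30 min 37C; IP-One TR-FRET, 10 min RT; Ex 320/Em 665, 620; Hill-fit AC50.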
15-hLO-2 inh – blocks human 15-lipoxygenase 2 activity; O15296; purified 15hLO-2, xylenol orange hydroperoxide absorbance; Potency, µM (top dose mostly 57.1 µM), most hits filed as inhibitors; 110,000 tested, 0.56% active; note: nearly all actives have a fitted effect of over 60% in size
Target sequence (O15296 whole entry, looked up): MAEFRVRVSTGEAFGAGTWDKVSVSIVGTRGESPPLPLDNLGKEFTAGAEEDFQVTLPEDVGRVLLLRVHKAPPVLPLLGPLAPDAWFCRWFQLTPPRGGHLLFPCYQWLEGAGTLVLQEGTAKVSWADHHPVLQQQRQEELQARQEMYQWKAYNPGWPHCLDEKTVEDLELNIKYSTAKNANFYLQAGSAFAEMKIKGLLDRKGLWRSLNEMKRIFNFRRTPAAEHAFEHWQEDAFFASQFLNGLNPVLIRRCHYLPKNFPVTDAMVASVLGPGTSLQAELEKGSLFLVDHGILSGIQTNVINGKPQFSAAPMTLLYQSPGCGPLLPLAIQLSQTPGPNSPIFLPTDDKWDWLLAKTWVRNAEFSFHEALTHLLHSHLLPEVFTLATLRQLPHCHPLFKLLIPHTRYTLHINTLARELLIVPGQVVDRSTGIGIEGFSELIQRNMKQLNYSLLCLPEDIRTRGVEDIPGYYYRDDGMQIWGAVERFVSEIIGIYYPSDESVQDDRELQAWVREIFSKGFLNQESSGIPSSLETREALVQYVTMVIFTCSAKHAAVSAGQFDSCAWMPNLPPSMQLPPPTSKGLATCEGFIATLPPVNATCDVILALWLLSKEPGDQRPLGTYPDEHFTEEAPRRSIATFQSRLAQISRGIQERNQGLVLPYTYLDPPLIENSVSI
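Read-out: hydroperoxide product oxidises ferrous iron, measured as xylenol orange complex via the 573-to-405 nm absorbance ratio after 30 min. Reaction: 50 nM enzyme, 15 min compound preincubation, 45 uM arachidonic acid, 90 min RT, Hepes pH 7.5 with Triton X-100.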
IMPase Li cell – cell-permeable IMPase inhibitors with lithium potentiation. CHO-M1 cells, IP1 TR-FRET (IP-One), carbachol + lithium. Potency, µM (series often up to 59.4 µM), actives largely listed as inhibitors. 210,000 tested, 0.35% active. AID 1457;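 note: IP1 builds up when IMPase is blocked and the TR-FRET signal falls; nearly all actives have a fitted effect of over 50% in size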
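Test compounds were applied to CHO-M1 cells previously cultured for 16–30 h at 2000 per well. A small lithium amount accompanied them; after 30 min at 37C, IP1 was quantified by TR-FRET.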
ALOX12 inhib – inhibitors of human 12-lipoxygenase (ALOX12); purified 12-hLO, xylenol orange hydroperoxide absorbance; Potency, µM (doses to about 57.1 µM), most hits filed as inhibitors; 150,000 tested, 0.12% active; note: nearly all actives have a fitted effect of over 55% in size
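Purified human 12hLO (150 nM), preincubated 15 min with compound, then 40 uM arachidonic acid for 30 min, room temperature, Hepes pH 7.0 with 0.01% Triton X-100. Hydroperoxide detected by ferrous iron/xylenol orange; 573/405 nm absorbance ratio gives reaction progress.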
Hits are given with their value; 0 = inactive; ? = inconclusive; - = no result given; [ ] = dose if it differs, or a comment. Unless noted, calls come from the whole dose curve; as a rule, active = well fitted curve in the direction sought with a large enough effect; inconclusive = small, poorly fitted or top-dose-only effect, or another doubt; inactive = no such curve, though single readings can be large; an effect the other way counts as inactive or inconclusive.

SMILES	PNC assembly inh	HPGD block	IMPase inh	15-hLO-2 inh	IMPase Li cell	ALOX12 inhib
CC(=O)OC1C[C@]2(C)[C@@H](CC(O)C3[C@]4(C)CCC(O)C(C)[C@@H]4CC[C@]32C)/C1=C(/CCC=C(C)C)C(=O)O (some centres undefined)	-	0	-	0	0	0
C[C@H](NCCN(C)C)[C@@H]1CCC2C3CCc4cc(O)ccc4[C@H]3CCC21C (some centres undefined)	-	0	-	0[11.4 µM]	0	0[11.4 µM]
Cc1cccc(/C=N/n2c(-c3ccncc3)n[nH]c2=S)c1	?	15.8µM	-	-	0	0
O=C(Cn1nc(-c2ccccc2)c2ccccc2c1=O)Nc1ccc2c(c1)nc1n2CCOC1	0	0	0	0	0	0
O=C(Nc1ccc(F)cc1)N1CCC(c2nc3c(nnn3Cc3ccccc3Cl)c(=O)[nH]2)CC1	-	-	-	-	0	-
Cc1nn(CC(=O)Nc2ccc(C(=O)N3CCCCC3)cc2)c(=O)c2ccccc12	0	1.1µM	0	0	0	0
Cc1ccc(NC(N)=S)cc1C	-125	0	-	-	0	0
O=c1cc(-c2ccc(F)cc2F)[nH]c2ccc(F)cc12	-	0	-	0[0.0915 µM]	0	0[0.00818 µM]
CC(=O)c1c(C)[nH]c(C(=O)N2CCCCCC2)c1C	0	12.6µM	0	0	0	0
COCc1nc2ccccc2n1CCCOc1ccccc1	-106.0	0	0	0	0	0
NS(=O)(=O)c1ccc(NC(=S)NCc2cccs2)cc1	-	-	-	-	0	-
Cc1cc(C(=O)NCc2ccco2)cs1	?	16µM	0	0	0	0
O=C(c1cc([N+](=O)[O-])ccc1Cl)N1CCN(c2ccc([N+](=O)[O-])cc2)CC1	0	0	-	-	0	0
CCCCOC(=O)Cn1c(=O)c2c(nc3n2CCCCN3c2ccc(C)cc2)n(C)c1=O	-127	0	0	0	0	0
CN(C(=O)c1cccc(COc2ccc(Cl)cc2Cl)c1)c1ccccc1	0	17.8µM	-	-	0	0
O=C(O)CSc1c2c(nc3cc(C(=O)N4CCOCC4)ccc13)CCCC2	0	4µM	0	0	0	0
CCOc1cc(-c2nc(-c3ccc(-c4ccc(C)cc4)nc3OC)no2)cc(OCC)c1OCC	-	-	0	-	-	-
COc1ccc(-c2noc(CCC(=O)NCc3ccc(OC)cc3OC)n2)cc1	-	-	0	-	-	-
CCOC(=O)c1ccc(-n2c(C)nc3c(cnn3-c3ccccc3Cl)c2=O)cc1	-113	0	0	0	0	0
CNS(=O)(=O)c1cc(-c2nnc(Nc3cc(C)ccc3C)c3ccccc23)ccc1C	-	-	0	-	-	-
COC(=O)c1onc(-c2ccccc2)c1C(=O)OC	0	0	0	0	0	0
CN1CCN(c2nc3c(c(=O)n(C)c(=O)n3C)n2C)CC1	-	0	-	0[11.4 µM]	0	0[11.4 µM]
O=C(NCCSc1c[nH]c2ccccc12)c1ccc(Br)o1	-119	7.1µM	0	-	0	0
COc1ccc(C)cc1NC(c1nnc(-c2ccccc2)o1)c1ccc(F)cc1Cl (centres undefined)	-	-	0	-	-	-
O=C(Nc1ccccc1)N1CCCC2(CCN(C(=O)c3cc(C(F)(F)F)cc(C(F)(F)F)c3)CC2)C1	-	0	-	0	0	0
SMILES	PNC assembly inh	HPGD block	IMPase inh	15-hLO-2 inh	IMPase Li cell	ALOX12 inhib
COC(=O)N1CCC[C@@]2(CCN(Cc3cc(C(F)(F)F)cc(C(F)(F)F)c3)C2)C1	-	0	-	0	0	0
c1ccc(-n2nnc3c(N4CCOCC4)ncnc32)cc1	0	28µM	0	0	0	0
COc1ccc(C(=O)c2ccccc2)c(O)c1O	-	0	-	0	0	0
CCN=c1scc(-c2ccc3c(c2)NC(=O)CO3)n1N=C1CCCC1	0	16µM	0	?	0	0
Cc1cc(Nc2cccc(Cl)c2)nc(NCc2ccccc2)n1	-94	0	-	-	0	0
CCOc1ccc(/C=C/[N+](=O)[O-])c2ccccc12	0	11.2µM	0	?	0	?
Cc1ccc(OCCn2cc(/C=C3\C(=O)NN(c4ccccc4)C3=O)c3ccccc32)cc1	0	0	-	-	0	0
CCOc1ccc(Nc2nc3ccccc3n3c(CC)nnc23)cc1	-	-	0	-	-	-
Cc1ccc(NC(=O)C2CCN(S(=O)(=O)c3c(C)noc3/C=C/c3ccco3)CC2)nc1	?	0	-	-	0	0
CC1=NN(c2ccccc2)C(=O)/C1=C\c1ccc(Br)s1	0	28µM	-	-	0	0
Cc1ccc(-n2c(C)cc(C(=O)COC(=O)c3ccc[nH]c3=O)c2C)cc1	-82	0	-	-	0	0
